Compound activity deposited in PubChem BioAssay by Broad Institute.
Env fusion inh = inhibitors of HIV-1 Env-driven cell-cell fusion, primary screen, HeLa-JRFL effector, CEM21 target cells, luciferase. inhibition, % at 12.3 µM. AID 651610, 2012. hit rate 1.1% among 360,000;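 active = mean replicate inhibition score of at least 50 and every replicate individually at or above 50; inconclusive = only one of the two criteria met; inactive = mean below 50 and not all replicates reaching 50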
esBAF inh = Bmi1 luciferase reporter increase in mESCs, primary screen, esBAF inhibitor project, mouse ES cells, Bmi1 luciferase knock-in, single point; 24 h; 100% = twice the neutral-well signal; reporter increase, % at 12.5 µM; hit rate 2% among 350,000; AID 602393, 2012; in the data active = activation above about 40%; inconclusive = no clear call, values can overlap the other calls;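 also: a rise in the Bmi1 reporter signal indicates esBAF inhibition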
Wnt act = Wnt/beta-catenin pathway activators, primary screen, cell-based, plate reader, single point. Wnt/beta-catenin reporter cell assay, activator. activation, % at 9.35 µM. hit rate 1.2% among 300,000. AID 743398, 2014; in the data active = activation above about 30%, passing the limit was not always enough; inconclusive = no clear call, values can overlap the other calls
MITF TRPM1 HTS = activators of MITF-driven TRPM1 promoter reporter, primary screen, cell-based, SK-MEL-5, luciferase, single point; SK-MEL-5 TRPM1-promoter luciferase, 24 h; % of positive control, neutral wells = 0; hit rate 0.75% among 300,000; activation, % at 12.5 µM; AID 588334, 2011;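 active = mean activation of at least 80% with every replicate also reaching 80%; inconclusive = mean reaches 80% but some replicate falls short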
miR-122 sensor = miR-122 Renilla sensor signal increase in Huh7, primary screen, miR-122 inhibitor project, cell-based, single point, plate reader; Huh7 miR-122 Renilla luciferase sensor, 48 h; neutral wells = 0, positive control = 100; activation (reporter increase), % at 12.5 µM; hit rate 0.3% among 340,000;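 active = mean replicate activation score at least 90 and every replicate individually at or above 90; inconclusive = only one of the two criteria met; inactive = neither criterion met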;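 also: higher luciferase means less miR-122 activity so hits act as miR-122 inhibitors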
Hits are given with their value; [ ] = dose if it differs, or a comment. An excerpt weighted towards active compounds, which were near 3.4% of everything screened.

Results for CCCC#Cc1ccc2c(c1)O[C@@H](CN(C)CC1CCOCC1)[C@H](C)CN([C@H](C)CO)S2(=O)=O ?
esBAF inh: inactive; miR-122 sensor: inactive

How did O=C(Nc1ccc(Cc2ccncc2)cc1)c1ccc(Br)o1 do in these assays?
Env fusion inh: inactive; esBAF inh: inactive; Wnt act: inactive; MITF TRPM1 HTS: inactive; miR-122 sensor: inactive

What do the screens show for `N#Cc1c(NC(=S)NC(=O)c2ccccc2)sc2c1CCC2`?
Env fusion inh: inactive; esBAF inh: 49; Wnt act: inactive; MITF TRPM1 HTS: inactive; miR-122 sensor: inactive

What do the screens show for `O=C(Nc1ccc2oc(-c3ccccc3)nc2c1)c1ccccc1F`?
esBAF inh: 51; MITF TRPM1 HTS: inactive; miR-122 sensor: inactive

How did CC(=O)c1ccc(NS(=O)(=O)c2ccc3c(c2)N(C)CCO3)cc1 do in these assays?
Env fusion inh: inactive; esBAF inh: inactive; Wnt act: inactive; MITF TRPM1 HTS: inactive; miR-122 sensor: 134

Results for COC(=O)c1ccc(OC)c(CSc2nnc(COc3ccc(Cl)cc3)o2)c1 ?
Env fusion inh: 60; esBAF inh: inactive; miR-122 sensor: inactive

How did CN(C)c1cccc(C(=O)NN2C(=O)NC3(CCCCC3)C2=O)c1 do in these assays?
Env fusion inh: inactive; esBAF inh: 42.7; Wnt act: inactive; MITF TRPM1 HTS: inactive

How did C=C[C@H](Cc1ccccc1)N(Cc1ccccc1)S(=O)(=O)N(Cc1ccccc1)[C@H](C=C)Cc1ccccc1 do in these assays?
Env fusion inh: 61; esBAF inh: inactive; Wnt act: inactive; MITF TRPM1 HTS: inactive

Results for COc1ccc(NC(=O)N(C)C[C@H]2Oc3ccc(NS(=O)(=O)c4cn(C)cn4)cc3C(=O)N([C@@H](C)CO)C[C@@H]2C)cc1 ?
esBAF inh: inactive; miR-122 sensor: inactive

Results for CCCCCc1c(-c2ccc(OC)cc2)ncn1CCc1ccccc1OC ?
Env fusion inh: 62; Wnt act: inactive

Results for C[C@@H]1CN([C@H](C)CO)C(=O)c2cc(NS(=O)(=O)c3cn(C)cn3)ccc2O[C@H]1CN(C)S(C)(=O)=O ?
esBAF inh: inactive; miR-122 sensor: inactive

Results for COc1cc2c3c([nH]c2cc1F)C(=O)NCC3 ?
Env fusion inh: 59; esBAF inh: inactive; Wnt act: inactive; MITF TRPM1 HTS: inactive

Results for COc1ccc(C)cc1S(=O)(=O)Nc1ccc(F)cc1 ?
Env fusion inh: inactive; esBAF inh: inactive; Wnt act: inactive; MITF TRPM1 HTS: inactive; miR-122 sensor: 113

Results for O=C(Nc1cccs1)Nc1cccnc1Cl ?
Env fusion inh: inactive; esBAF inh: inactive; Wnt act: inactive; MITF TRPM1 HTS: inactive; miR-122 sensor: inactive

How did Cc1ccc(-c2ccc3c(c2)O[C@@H](CN(C)CC2CC2)[C@@H](C)CN([C@@H](C)CO)S3(=O)=O)cc1 do in these assays?
Env fusion inh: inactive; esBAF inh: inactive; miR-122 sensor: inactive

What do the screens show for `O=C(Nc1ccc2c(c1)CCCN2C(=O)c1ccccc1)c1ccccc1`?
Env fusion inh: inactive; esBAF inh: 46; Wnt act: inactive; MITF TRPM1 HTS: inactive

What do the screens show for `COCCNC(=O)C[C@H]1C[C@@H]2c3cc(NC(=O)NC4CCCC4)ccc3O[C@@H]2[C@@H](CO)O1`?
esBAF inh: inactive; miR-122 sensor: inactive

How did O=C(c1ccccc1)c1ccc(N2CCCC2)cc1 do in these assays?
Env fusion inh: inactive; esBAF inh: 59.7; Wnt act: inactive; MITF TRPM1 HTS: 94.3; miR-122 sensor: inactive

Results for COc1ccc(N2C(=O)NC3CC2(C)Oc2ccc(Cl)cc23)cc1OC (stereo unspecified) ?
MITF TRPM1 HTS: inactive; miR-122 sensor: inactive

How did Cc1cccc(NC2=C/C(=N/S(=O)(=O)c3cccs3)c3ccccc3C2=O)c1 do in these assays?
Env fusion inh: 75.6; Wnt act: inactive; MITF TRPM1 HTS: inactive

Results for COc1cccc(NC(=O)N2CCc3nc(Nc4cc(Cl)cc(Cl)c4)ncc3C2)c1 ?
Env fusion inh: inactive; esBAF inh: inactive; Wnt act: inactive; miR-122 sensor: inactive

How did O=C(O)c1cccc(Nc2ncnc3c2cnn3-c2ccccc2)c1 do in these assays?
esBAF inh: inactive; MITF TRPM1 HTS: inactive; miR-122 sensor: inactive

Results for O=C(NNCc1ccccc1)c1ccccn1 ?
Env fusion inh: inactive; esBAF inh: inactive; Wnt act: 36; MITF TRPM1 HTS: inactive

How did C[C@H](NC(=O)C[C@@H]1CC[C@H](NC(=O)C2CCOCC2)[C@H](CO)O1)c1ccccc1 do in these assays?
Env fusion inh: inactive; esBAF inh: inactive

What do the screens show for `CN1C(=O)c2cc(NC(=O)C3CC3)ccc2OC[C@@H]2O[C@H](CC(=O)NCCc3ccncc3)CC[C@@H]21`?
Env fusion inh: inactive; esBAF inh: inactive; miR-122 sensor: inactive

Results for COc1ccc(S(=O)(=O)N[C@H]2CC[C@@H](CC(=O)NCCc3ccccc3)O[C@@H]2CO)cc1 ?
Env fusion inh: inactive; esBAF inh: inactive

How did CCCCCCCCCCCCCCCC[n+]1cccc2ccccc21 do in these assays?
Env fusion inh: 74; Wnt act: inactive; MITF TRPM1 HTS: inactive

What do the screens show for `CC=Cc1ccc2n(c1=O)C[C@H]1[C@H](CO)[C@@H](C(=O)N[C@@H](C)c3ccccc3)[C@@H]2N1CC` (mixture of isomers)?
Env fusion inh: inactive; esBAF inh: inactive

How did COc1ccc2nc(NC(=O)c3ccc(F)cc3)sc2c1 do in these assays?
Env fusion inh: inactive; esBAF inh: 55; Wnt act: inactive; MITF TRPM1 HTS: inactive; miR-122 sensor: inactive

What do the screens show for `CCCN(C)C[C@H]1Oc2cc(C#C[C@H](C)O)ccc2S(=O)(=O)N([C@@H](C)CO)C[C@H]1C`?
Env fusion inh: inactive; esBAF inh: inactive; miR-122 sensor: inactive

Results for COc1ccccc1CNC(=O)C[C@H]1CC[C@H]2[C@@H](COC[C@H](O)CN2C(=O)Nc2ccc(C(F)(F)F)cc2)O1 ?
esBAF inh: inactive; miR-122 sensor: inactive

What do the screens show for `Cc1ccc2nc(-c3ccc(NC(=O)CSc4nc(N)cc(=O)[nH]4)cc3)sc2c1`?
Env fusion inh: inactive; esBAF inh: inconclusive; Wnt act: 56; MITF TRPM1 HTS: inactive; miR-122 sensor: inactive

Results for COc1cccc(-c2nnc(SCC(=O)N(C(C)C)C(C)C)o2)c1 ?
Env fusion inh: inactive; esBAF inh: inactive; Wnt act: 50; MITF TRPM1 HTS: inactive; miR-122 sensor: inactive

What do the screens show for `C=CCNC(=O)c1cc2c(=O)n3ccccc3nc2s1`?
Env fusion inh: inactive; esBAF inh: inactive; Wnt act: 36; MITF TRPM1 HTS: inactive
